Assay results taken from PubChem BioAssay (EPA / NIEHS).
Inconclusive results are not listed. The source holds several records for some structures; these can differ, active in one and inactive in another. Activity calls are given as the source filed them. The calls were made as follows, unless noted: active = hit-call score of the fitted dose curve at least 0.9, where 1 is the maximum; inconclusive = response in the unintended direction; inactive = score below 0.9.

What was measured:
[1] = STM_H9_CystineISnorm_perc: Stemina devTOX quickPredict H9 human embryonic stem cell (hESC)-based Assay for Cystine (CYSS) Metabolite Biomarker, Normalized (AID 2283713; active = hit-call score of the fitted dose curve at least 0.9, where 1 is the maximum; inactive = score below 0.9)
In short: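 Undifferentiated H9 hESCs were exposed to compound for 72h, with medium and compound replaced every 24h. Final-24h conditioned medium was deproteinized and analyzed by UPLC-HRMS. Cystine EIC area was normalized to spiked C13 standard and 0.1% DMSO median.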

[2] = STM_H9_OrnCyssISnorm_ratio: Stemina devTOX quickPredict H9 human embryonic stem cell (hESC)-based Assay for Ornithine (ORN):Cystine (CYSS) Ratio (AID 2283714)
In short: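 Undifferentiated H9 hESCs exposed 72 h, media and compound replaced every 24 h; final 24-h conditioned media deproteinized and analysed by UPLC-HRMS against C13 spike-ins. Value is the internal-standard-normalized ORN/CYSS ratio versus 0.1% DMSO.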

[3] = CEETOX_H295R_MTT_cell_viability: Viability Assessment in the CeeTox HT-H295R MTT Assay (AID 2283718; active = hit-call score of the fitted dose curve at least 0.9, where 1 is the maximum; inactive = score below 0.9;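 as to AC50: curve fitted both ways so AC50 may mark viability loss or gain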)
In short: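 Human H295R adrenal cells, prestimulated 48 h with 10 uM forskolin, were exposed 48 h to chemicals in 0.1% DMSO. Viability was measured in the same wells by MTT (0.5 mg/ml, 4 h, 37 C), absorbance 570/650 nm, as percent of controls.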

[4] = Tanguay_ZF_120hpf_ActivityScore_legacy: (Legacy) Oregon State University Tanguay Lab 120 Hour Post-fertilization zebrafish Assay Score for Activity (AID 2283742);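 as to AC50: dechorionated Tropical 5D wild-type zebrafish embryos held singly per well; static exposure from 6 hpf until 120 hpf at 28 °C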
In short: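 Dechorionated Tropical 5D embryos, one per well from 6 hpf, statically exposed to 120 hpf at 28 °C in 0.64% DMSO. Mortality and malformations scored binary by brightfield microscopy; activity score combines 18 endpoints, fitted positively versus DMSO.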

[5] = target: Luciferin 4-monooxygenase (Photinus pyralis) (UniProt P08659); experiment: CCTE_Simmons_QuantiLum_inhib_2: CCTE's Firefly Luciferase Inhibition Assay, Simmons Lab (AID 2283767);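 as to AC50: potency for inhibitors that lower luciferase luminescence relative to DMSO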
Sequence of Luciferin 4-monooxygenase (Photinus pyralis) (P08659 whole entry, looked up): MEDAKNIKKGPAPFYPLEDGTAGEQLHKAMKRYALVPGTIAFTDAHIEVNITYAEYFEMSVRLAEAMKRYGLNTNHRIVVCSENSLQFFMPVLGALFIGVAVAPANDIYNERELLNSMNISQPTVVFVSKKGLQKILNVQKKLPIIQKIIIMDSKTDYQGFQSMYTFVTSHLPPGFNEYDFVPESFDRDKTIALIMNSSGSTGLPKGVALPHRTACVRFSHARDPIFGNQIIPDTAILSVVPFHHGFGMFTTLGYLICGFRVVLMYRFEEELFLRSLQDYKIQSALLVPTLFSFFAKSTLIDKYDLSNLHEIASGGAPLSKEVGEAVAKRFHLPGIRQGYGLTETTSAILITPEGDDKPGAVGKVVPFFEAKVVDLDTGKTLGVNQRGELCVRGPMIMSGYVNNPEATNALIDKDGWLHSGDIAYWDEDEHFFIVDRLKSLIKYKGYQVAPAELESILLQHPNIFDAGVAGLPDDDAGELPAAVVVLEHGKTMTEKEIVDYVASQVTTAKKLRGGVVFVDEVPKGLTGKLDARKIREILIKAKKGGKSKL
In short: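 Recombinant firefly luciferase (5 ng/well, 200 mM potassium phosphate with 1 mg/ml BSA) was exposed to 8 concentrations from 5 nM to 87.5 uM (final, 0.5% DMSO) for 30 min at 37C in the dark. Loss of luminescence versus DMSO was read after injecting D-luciferin/ATP-analogue reagent.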

[6] = ACEA_AR_agonist_AUC_viability: ACEA Biosciences xCELLigence Real-Time Cell Analysis on Androgen Receptor Agonism for Viability (AID 2283775);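 also: viability read 80 hours after compound addition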
In short: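 Read-out is area under the impedance curve at 80 h post-dose in 22Rv1 cells, with DMSO as baseline and signal loss taken as reduced viability. Compounds ran in duplicate from 100 uM final.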

[7] = system: chicken Androgen Receptor (AR), gene 422165; experiment: ATG_chAR_XSP1: Attagene TRANS-FACTORIAL Multi-Species (XSP1) HepG2 Assay for chicken Androgen Receptor (AR) (AID 2283768)
In short: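 HepG2 cells transiently transfected with multiplexed GAL4-UAS reporter units expressing chimeric chicken AR-Gal4; 3 nM 6-alpha-fluorotestosterone for partial AR stimulation; 24 h after dosing, reporter mRNA by RT-PCR and capillary electrophoresis, gain-of-signal versus DMSO.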

[8] = system: frog Androgen Receptor (AR), gene 399456; experiment: ATG_frAR_XSP1: Attagene TRANS-FACTORIAL Multi-Species (XSP1) HepG2 Assay for frog Androgen Receptor (AR) (AID 2283770)
[9] = system: zebrafish Androgen Receptor (AR), gene 100005148; experiment: ATG_zfAR_XSP1: Attagene TRANS-FACTORIAL Multi-Species (XSP1) HepG2 Assay for zebrafish Androgen Receptor (AR) (AID 2283771)
In short: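 HepG2 cells were transiently transfected with a zebrafish AR-GAL4 reporter system and partially stimulated with 3 nM 6-alpha-fluorotestosterone. Reporter mRNA was measured after 24 h dosing by RT-PCR with capillary electrophoresis, and gain-of-signal was fitted relative to DMSO.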

[10] = system: zebrafish Estrogen Receptor (ESR2B), gene 317733; experiment: ATG_zfER2b_XSP1: Attagene TRANS-FACTORIAL Multi-Species (XSP1) HepG2 Assay for zebrafish Estrogen Receptor (ESR2B) (AID 2283773)
In short: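 HepG2 cells transiently transfected with GAL4-UAS reporter units for chimeric zebrafish ER2b-Gal4, with 3 nM 6-alpha-fluorotestosterone present; reporter mRNA measured 24 h after dosing by RT-PCR and capillary electrophoresis, gain versus DMSO.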

[11] = system: frog Estrogen Receptor (ESR2), gene 100174814; experiment: ATG_frER2_XSP1: Attagene TRANS-FACTORIAL Multi-Species (XSP1) HepG2 Assay for frog Estrogen Receptor (ESR2) (AID 2283774)
In short: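 HepG2 cells transiently transfected with GAL4-UAS reporter units expressing chimeric frog ER-Gal4; 3 nM 6-alpha-fluorotestosterone present. After 24 h dosing, reporter mRNA quantified by RT-PCR and capillary electrophoresis; gain-of-signal fitted relative to DMSO.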

[12] = target: zebrafish Estrogen Receptor (ESR1), esr1 (gene 259252) (UniProt P57717); experiment: ATG_zfER1_XSP1: Attagene TRANS-FACTORIAL Multi-Species (XSP1) HepG2 Assay for zebrafish Estrogen Receptor (ESR1) (AID 2283772)
Sequence of zebrafish Estrogen Receptor (ESR1), esr1 (gene 259252) (P57717 whole entry, looked up, the tested form may be a part): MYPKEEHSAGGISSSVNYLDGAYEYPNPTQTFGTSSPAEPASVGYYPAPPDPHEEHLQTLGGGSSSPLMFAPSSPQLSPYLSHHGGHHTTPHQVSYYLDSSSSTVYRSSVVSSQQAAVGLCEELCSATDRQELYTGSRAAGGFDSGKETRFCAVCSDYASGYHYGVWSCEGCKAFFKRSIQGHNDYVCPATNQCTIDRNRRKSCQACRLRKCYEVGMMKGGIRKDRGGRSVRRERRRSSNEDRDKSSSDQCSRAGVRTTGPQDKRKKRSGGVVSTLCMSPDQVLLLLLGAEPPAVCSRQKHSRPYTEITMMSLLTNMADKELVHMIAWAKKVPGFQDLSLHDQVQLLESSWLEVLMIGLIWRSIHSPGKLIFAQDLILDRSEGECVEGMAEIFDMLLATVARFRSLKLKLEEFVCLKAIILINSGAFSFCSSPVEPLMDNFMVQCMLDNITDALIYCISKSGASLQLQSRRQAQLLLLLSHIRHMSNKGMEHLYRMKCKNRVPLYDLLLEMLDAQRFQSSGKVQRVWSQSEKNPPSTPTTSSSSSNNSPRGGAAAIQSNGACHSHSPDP
In short: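 Exogenous chimeric receptor-GAL4 activity is measured in transiently transfected human HepG2 liver cells after 24 h compound exposure. Reporter transcripts are detected by RT-PCR and fluorescent capillary electrophoresis, analysed for signal gain relative to DMSO.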

SMILES: O=C(Nc1ccc2[nH]ccc2c1)c1cc2cc(F)ccc2n1Cc1cccc(F)c1
- AC50 [1]: 1.27 µM (active)
- AC50 [2]: 1.28 µM (active)
- outcome [3]: inactive
- outcome [4]: inactive
- AC50 [5]: 33.3 µM (active)
- AC50 [6]: 14.5 µM (active)

SMILES: C[C@]12CCC(=O)C[C@@H]1CC[C@@H]1[C@@H]2CC[C@]2(C)[C@@H](O)CC[C@@H]12
- outcome [3]: inactive
- outcome [4]: inactive
- AC50 [7]: 0.282 µM (active)
- AC50 [8]: 0.177 µM (active)
- AC50 [9]: 0.0358 µM (active)
- AC50 [10]: 1 µM (active)
- AC50 [11]: 1.31 µM (active)

SMILES: ClC(Cl)=C(Cl)C(Cl)=C(Cl)Cl
- outcome [3]: inactive

SMILES: C(=NC1CCCCC1)=NC1CCCCC1
- outcome [3]: inactive

SMILES: C=C(C)C(=O)[O][Sn]([CH2]CCC)([CH2]CCC)[CH2]CCC
- AC50 [1]: 0.266 µM (active)
- AC50 [2]: 0.441 µM (active)
- AC50 [4]: 1.54 µM (active)

SMILES: C=CC(=O)N(C)C
- outcome [3]: inactive

SMILES: O=C(Cc1ccccc1)c1ccccc1
- outcome [3]: inactive

SMILES: CCOP(=S)(OCC)Oc1nc(Cl)c(Cl)cc1Cl
- AC50 [3]: 93.2 µM (active)
- outcome [4]: inactive
- outcome [5]: inactive

SMILES: C[C@H]1CCCC(=O)CCC/C=C/c2cc(O)cc(O)c2C(=O)O1
- AC50 [3]: 69.8 µM (active)
- outcome [5]: inactive

SMILES: C1CCC(NC2CCCCC2)CC1
- outcome [3]: inactive

SMILES: CC12CC1(C)C(=O)N(c1cc(Cl)cc(Cl)c1)C2=O (stereo not given)
- AC50 [1]: 50 µM (active)
- AC50 [2]: 50 µM (active)
- outcome [3]: inactive
- outcome [4]: inactive
- outcome [5]: inactive
- outcome [9]: inactive
- outcome [12]: inactive
- AC50 [10]: 60.6 µM (active)
- AC50 [11]: 24.7 µM (active)

SMILES: C[C@@H]1C[C@@H]([C@H](O)CC2CC(=O)NC(=O)C2)C(=O)[C@@H](C)C1
- AC50 [1]: 0.92 µM (active)
- AC50 [2]: 2.9 µM (active)
- outcome [3]: inactive
- AC50 [4]: 17.9 µM (active)
- AC50 [6]: 2.1 µM (active)

SMILES: CN(CCCC(=O)c1cccnc1)N=O
- outcome [3]: inactive

SMILES: Oc1ccc(-c2ccccc2)cc1
- outcome [3]: inactive

SMILES: O=C(OC1CCCCC1)c1ccccc1C(=O)OC1CCCCC1
- AC50 [3]: 28.6 µM (active)

SMILES: Fc1ccc(C2(Cn3cncn3)OC2c2ccccc2Cl)cc1 (stereo not given)
- outcome [3]: inactive

SMILES: CCN1CCC2(CC1)COc1cc3c(cc12)N(C(=O)c1ccc(-c2ccc(-c4nnc(C)o4)cc2C)cc1)CC3
- AC50 [1]: 3.56 µM (active)
- AC50 [2]: 7.61 µM (active)
- outcome [4]: inactive

SMILES: COc1cc(-c2ccc(N)c(OC)c2)ccc1N
- outcome [3]: inactive
- AC50 [4]: 3.57 µM (active)
- outcome [4]: inactive
- AC50 [6]: 27.1 µM (active)

SMILES: c1cc[c]([Hg][c]2ccccc2)cc1
- AC50 [3]: 24.7 µM (active)
- AC50 [6]: 26.6 µM (active)

SMILES: C[C@]12CC[C@H](O)CC1=CC[C@@H]1[C@@H]2CC[C@]2(C)C(=O)CC[C@@H]12
- outcome [3]: inactive

SMILES: CC1(C)CCC(Cc2ccc(Cl)cc2)C1(O)Cn1cncn1 (stereo not given)
- outcome [3]: inactive
- outcome [5]: inactive
- AC50 [9]: 165 µM (active)
- outcome [12]: inactive
- AC50 [10]: 27.7 µM (active)
- AC50 [11]: 26.3 µM (active)
